This passage reports inhibition results from ChEMBL document CHEMBL3433997, “St. Jude Leishmania screening dataset” (2016).

Solute carrier family 2, facilitated glucose transporter member 1 (Homo sapiens), sequence (P11166 whole entry): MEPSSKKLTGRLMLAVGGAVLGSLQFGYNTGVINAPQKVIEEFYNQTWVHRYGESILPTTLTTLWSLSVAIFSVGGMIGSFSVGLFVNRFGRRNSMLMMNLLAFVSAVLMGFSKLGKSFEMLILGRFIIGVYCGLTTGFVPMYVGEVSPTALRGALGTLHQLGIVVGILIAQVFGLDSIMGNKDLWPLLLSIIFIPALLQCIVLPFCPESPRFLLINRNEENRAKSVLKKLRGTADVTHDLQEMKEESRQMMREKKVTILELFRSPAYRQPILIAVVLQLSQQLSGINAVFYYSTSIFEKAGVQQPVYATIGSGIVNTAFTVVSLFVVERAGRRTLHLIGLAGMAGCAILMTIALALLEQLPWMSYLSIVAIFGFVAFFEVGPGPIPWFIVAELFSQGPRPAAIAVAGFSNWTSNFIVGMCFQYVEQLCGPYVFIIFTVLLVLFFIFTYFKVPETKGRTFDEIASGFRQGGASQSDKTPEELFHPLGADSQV

One experiment has as its target Solute carrier family 2, facilitated glucose transporter member 1 (Homo sapiens) (UniProt P11166). The experiment can be described thus: ST_JUDE_LEISH: Cytotoxicity at 2uM final concentration against transgenic Leishmania Mexicana promastigotes LmGLUT1 that are glucose transport deficient and complemented with the human glucose transporter GLUT1. Activity is measured by DNA content using SYBR green in vitro. The experiment is classed as functional.
Take `Cc1nc(N)nc(N)c1OCc1cccc2c1ccc1ccccc12`: the inhibition was determined as 3.53%.
Still for that read-out and setting: the same measure for `O=S(=O)(Nc1cc2c(cc1OCCCN1CCCCC1)CCNCC2)c1ccc(-c2ccc(Cl)cc2)cc1`: 1.29%.
In the case of `c1ccc(CNc2nc(NCCN3CCCCC3)nc3ccccc23)cc1`, the inhibition was 10.2%.
On the same count and under the same terms, the same measure for `CC(C)(C)c1cc(C(=O)N2CCN(c3ncccc3C(F)(F)F)CC2)n(Cc2ccccc2)n1`: 5.66%; for `O=C(/C=C/c1ccc(Cl)c(Cl)c1)NCCC(CN1CCC(c2c[nH]c3ccccc23)CC1)c1ccccc1` (stereo not given): 2.74%; for `CC(=O)c1cccc(NC(=O)C2c3ccccc3C(=O)N(CC(C)C)C2c2cccs2)c1` (stereo not given): -0.21%.
As for `COc1ccc2nccc([C@@H](O)CN3CCC(NCc4cc5cc(OC(F)(F)F)ccc5[nH]4)CC3)c2c1`, the inhibition was 9.94%.
Still for that read-out and setting: with `Cc1csc(-c2ncc(OC[C@@H](N)Cc3ccccc3)cc2-c2ccc3[nH]nc(C)c3c2)c1` the figure was 2.54%; with `Fc1ccc2[nH]c(-c3ccc(-c4ccc(CN5CCCCC5)cc4)cc3)nc2c1`, 8.66%.
Same read-out and setting: the same measure for `CN(C(=O)Cc1ccc(Cl)cc1)C1CCN(CCCCCNC(=O)/C=C/c2ccc(Cl)c(Cl)c2)CC1`: 2.86%.
The same measure, in the same setting: the same measure for `O=[N+]([O-])c1ccccc1C=NN=c1c2c([nH]c3ccccc13)CCCC2`: 20.8%; for `COc1cc2ncnc(Nc3ccc(OCc4ccccc4Br)c(OC)c3)c2cc1OC`: 1.37%.
In the case of `OCC1CCN(Cc2ccc(-c3ccc(-c4nc5ccccc5[nH]4)cc3)cc2)CC1`, the inhibition came to 6.11%.
In the case of `Cc1[nH]cnc1CSCCNC(=N)NCCCCCCCCNC(=N)NCCSCc1nc[nH]c1C`, the inhibition is -1.07%.
As to `COCCOc1ccc(Nc2nccc(-c3c(-c4cccc(NC(=O)c5c(F)cccc5F)c4)nn4ccccc34)n2)cc1F`, the inhibition stood at 7.82%.
Still for that read-out and setting: with `CCCCNC(=N)c1ccc(OCCCCCOc2ccc(C(=N)NCCCC)cc2)cc1` the figure was 5.34%; with `O=C(C=Cc1ccc(Cl)c(Cl)c1)NCCCCCN1CCCC(CCCNC(=O)/C=C/c2ccccc2)C1` (stereo not given), 3.2%; with `O=C(Nc1cccc(-c2cccc(CN3CCCC3)c2)c1)c1cccc(Cl)c1`, 2.72%.
Still for that read-out and setting: the same measure for `CN1CC=C(c2csc3ccc(NC(=O)Nc4ccc(-c5ccncc5)c5ccccc45)cc23)CC1`: 3.83%; for `CCCC(C)NC(=O)[C@H](CC1CCCCC1)NC(=O)c1ccc(O)c(-c2cccc(C(F)(F)F)c2)c1` (stereo not given in full): -1.37%; for `COc1ccc(NC(=O)/C=C/c2ccccc2Cl)cc1OCCN1CCC(O)(c2ccc(Cl)c(C(F)(F)F)c2)CC1`: 11.2%.
`CN(C)CCCOc1ccc(CNCc2cccc(Oc3ccc(Cl)cc3)c2)cc1`: the inhibition came out at 6.24%.
In the case of `C#CCOc1ccc2ccccc2c1CNCCCCCCNCc1c(OCC#C)ccc2ccccc12`, the inhibition worked out at 8.53%.
Turning to `Cc1ccc2[nH]c(C)cc(=NN=Cc3cccc(Cl)c3)c2c1`, the inhibition is 2.87%.
`CCCC(CNCc1cccc(SC(F)(F)F)c1)CNc1cc(=O)c2ccccc2[nH]1` (stereo not given): the inhibition was -0.14%.
As for `CCCCc1cc(NCc2ccncc2)nc(Nc2ccc(OC)cc2)n1`, the inhibition worked out at 12.9%.
Same read-out and setting: with `COc1ccc(Oc2ccc(-c3c(C)[nH]c(C)c(Cl)c3=O)cc2)cc1` the figure was 2.75%.
On to `Nc1nc2c(ncn2OC[C@H](CO)OCP(=O)(O)O)c(=O)[nH]1`, for which the inhibition is 0.43%.
Same read-out and setting: with `COc1cc(Br)c(NC(=O)Nc2ccc(C(F)(F)F)c(O[C@@H]3CCN(C)C3)c2)cc1OC` the figure was 2.53%; with `CCOc1cc(-c2nnc3[nH]c(=O)n(C)c(=O)c3n2)ccc1OC(C)C`, 2.56%; with `N=C(N)NN=CC(=O)Nc1ccc(C(F)(F)F)cc1`, -0.81%.
As to `O=C(N/C=N/c1cc([N+](=O)[O-])c(-c2ccncc2)n1-c1ccccc1)c1cccc(O)c1`, the inhibition was found to be 0.21%.
Same read-out and setting: with `COc1cc(C=NNc2ccnc3cc(Cl)ccc23)ccc1O` the figure was 2.02%; with `COc1cc(C)nc2ccc(NC(=O)Nc3ccc([N+](=O)[O-])cc3C)cc12`, 3.91%; with `Cc1ccc(O)cc1Nc1ccnc2cc(-c3csc(CN4CCN(C)CC4)n3)ccc12`, 8.26%.
For `CCOc1cc(C=Cc2nc(O)c3ccccc3n2)cc(Cl)c1O`, the inhibition was 5.1%.
Still for that read-out and setting: the same measure for `Cc1cc2ncc(C(N)=O)c(Nc3ccc(N4CCOCC4)cc3)c2cc1S(C)(=O)=O`: 1.97%.
With `COc1cccc(-c2ccc3ccnc(N)c3c2)c1`, the inhibition was determined as 4.14%.
On the same count and under the same terms, the same measure for `N=C(NCc1ccc(O)cc1)Nc1nc(-c2ccc(OCCCn3ccnc3)cc2)cs1`: 1.63%; for `CCCCCCCCCc1c(C)[nH]c2ccccc2c1=O`: -1.28%.

The next experiment deals with Hexose transporter 1 (Plasmodium falciparum) (UniProt O97467). The experiment can be described thus: ST_JUDE_LEISH: Cytotoxicity at 2uM final concentration against transgenic Leishmania Mexicana promastigotes LmPfHT that are glucose transport deficient and complemented with the Plasmodium falciparum hexose transporter. Activity is measured by DNA content using SYBR green in vitro. The experiment is classed as functional.
As to `Cc1nc(N)nc(N)c1OCc1cccc2c1ccc1ccccc12`, the inhibition amounted to 6.28%.
With `O=S(=O)(Nc1cc2c(cc1OCCCN1CCCCC1)CCNCC2)c1ccc(-c2ccc(Cl)cc2)cc1`, the inhibition is -0.13%.
`c1ccc(CNc2nc(NCCN3CCCCC3)nc3ccccc23)cc1`: the inhibition is 11.1%.
The same measure, in the same setting: the same measure for `CC(C)(C)c1cc(C(=O)N2CCN(c3ncccc3C(F)(F)F)CC2)n(Cc2ccccc2)n1`: 6.48%; for `O=C(/C=C/c1ccc(Cl)c(Cl)c1)NCCC(CN1CCC(c2c[nH]c3ccccc23)CC1)c1ccccc1` (stereo not given): 2.22%; for `CC(=O)c1cccc(NC(=O)C2c3ccccc3C(=O)N(CC(C)C)C2c2cccs2)c1` (stereo not given): 0.13%.
Same read-out and setting: with `COc1ccc2nccc([C@@H](O)CN3CCC(NCc4cc5cc(OC(F)(F)F)ccc5[nH]4)CC3)c2c1` the figure was 10.4%.
Still for that read-out and setting: the same measure for `Cc1csc(-c2ncc(OC[C@@H](N)Cc3ccccc3)cc2-c2ccc3[nH]nc(C)c3c2)c1`: 0.85%.
In the case of `Fc1ccc2[nH]c(-c3ccc(-c4ccc(CN5CCCCC5)cc4)cc3)nc2c1`, the inhibition is 7.06%.
Still for that read-out and setting: with `CN(C(=O)Cc1ccc(Cl)cc1)C1CCN(CCCCCNC(=O)/C=C/c2ccc(Cl)c(Cl)c2)CC1` the figure was 2.1%.
Still for that read-out and setting: the same measure for `O=[N+]([O-])c1ccccc1C=NN=c1c2c([nH]c3ccccc13)CCCC2`: 17.5%.
In the case of `COc1cc2ncnc(Nc3ccc(OCc4ccccc4Br)c(OC)c3)c2cc1OC`, the inhibition came out at 0.69%.
The same measure, in the same setting: the same measure for `OCC1CCN(Cc2ccc(-c3ccc(-c4nc5ccccc5[nH]4)cc3)cc2)CC1`: 5.06%.
The same measure, in the same setting: with `Cc1[nH]cnc1CSCCNC(=N)NCCCCCCCCNC(=N)NCCSCc1nc[nH]c1C` the figure was 0.71%; with `COCCOc1ccc(Nc2nccc(-c3c(-c4cccc(NC(=O)c5c(F)cccc5F)c4)nn4ccccc34)n2)cc1F`, 10.9%.
The same measure, in the same setting: the same measure for `CCCCNC(=N)c1ccc(OCCCCCOc2ccc(C(=N)NCCCC)cc2)cc1`: 2.05%; for `O=C(C=Cc1ccc(Cl)c(Cl)c1)NCCCCCN1CCCC(CCCNC(=O)/C=C/c2ccccc2)C1` (stereo not given): 3.05%.
As to `O=C(Nc1cccc(-c2cccc(CN3CCCC3)c2)c1)c1cccc(Cl)c1`, the inhibition stood at 2.72%.
On the same count and under the same terms, the same measure for `CN1CC=C(c2csc3ccc(NC(=O)Nc4ccc(-c5ccncc5)c5ccccc45)cc23)CC1`: 3.39%; for `CCCC(C)NC(=O)[C@H](CC1CCCCC1)NC(=O)c1ccc(O)c(-c2cccc(C(F)(F)F)c2)c1` (stereo not given in full): 3.47%; for `COc1ccc(NC(=O)/C=C/c2ccccc2Cl)cc1OCCN1CCC(O)(c2ccc(Cl)c(C(F)(F)F)c2)CC1`: 8.47%.
With `CN(C)CCCOc1ccc(CNCc2cccc(Oc3ccc(Cl)cc3)c2)cc1`, the inhibition was 2.32%.
Regarding `C#CCOc1ccc2ccccc2c1CNCCCCCCNCc1c(OCC#C)ccc2ccccc12`, the inhibition amounted to 2.21%.
Still for that read-out and setting: the same measure for `Cc1ccc2[nH]c(C)cc(=NN=Cc3cccc(Cl)c3)c2c1`: 0.92%.
The same measure, in the same setting: with `CCCC(CNCc1cccc(SC(F)(F)F)c1)CNc1cc(=O)c2ccccc2[nH]1` (stereo not given) the figure was 1.41%; with `CCCCc1cc(NCc2ccncc2)nc(Nc2ccc(OC)cc2)n1`, 5.76%.
Same read-out and setting: the same measure for `COc1ccc(Oc2ccc(-c3c(C)[nH]c(C)c(Cl)c3=O)cc2)cc1`: 3.46%; for `Nc1nc2c(ncn2OC[C@H](CO)OCP(=O)(O)O)c(=O)[nH]1`: -1.69%; for `COc1cc(Br)c(NC(=O)Nc2ccc(C(F)(F)F)c(O[C@@H]3CCN(C)C3)c2)cc1OC`: 2.26%.
Regarding `CCOc1cc(-c2nnc3[nH]c(=O)n(C)c(=O)c3n2)ccc1OC(C)C`, the inhibition is 2.55%.
The same measure, in the same setting: with `N=C(N)NN=CC(=O)Nc1ccc(C(F)(F)F)cc1` the figure was -0.97%; with `O=C(N/C=N/c1cc([N+](=O)[O-])c(-c2ccncc2)n1-c1ccccc1)c1cccc(O)c1`, 0.41%.
Same read-out and setting: with `COc1cc(C=NNc2ccnc3cc(Cl)ccc23)ccc1O` the figure was 2.62%; with `COc1cc(C)nc2ccc(NC(=O)Nc3ccc([N+](=O)[O-])cc3C)cc12`, 2.99%; with `Cc1ccc(O)cc1Nc1ccnc2cc(-c3csc(CN4CCN(C)CC4)n3)ccc12`, 5.93%.
Same read-out and setting: with `CCOc1cc(C=Cc2nc(O)c3ccccc3n2)cc(Cl)c1O` the figure was 4.12%.
Turning to `Cc1cc2ncc(C(N)=O)c(Nc3ccc(N4CCOCC4)cc3)c2cc1S(C)(=O)=O`, the inhibition amounted to 3.83%.
The same measure, in the same setting: with `COc1cccc(-c2ccc3ccnc(N)c3c2)c1` the figure was 4.24%; with `N=C(NCc1ccc(O)cc1)Nc1nc(-c2ccc(OCCCn3ccnc3)cc2)cs1`, 0.11%.
The same measure, in the same setting: the same measure for `CCCCCCCCCc1c(C)[nH]c2ccccc2c1=O`: 2.65%.
